Compound activity (PubChem BioAssay)
Pf growth 96h: Primary qHTS for delayed death inhibitors of the malarial parasite plastid, 96 hour incubation; P. falciparum luciferase reporter growth, 96 h; Potency, µM (doses to about 28.7 µM), for inactives: at the top dose activity change, negative = inhibition, most hits filed as inhibitors; hit rate 6.9% among 320,000; AID 504834, 2011; also: % is scaled to controls: 0 for no effect and ±100 for the full control effect
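Parasite growth measured via integrated firefly luciferase reporter in P. falciparum. Infected erythrocytes at 2% hematocrit, 0.05% parasitemia final were treated 96 hours at 37 C under 5% CO2, and luminescence was read.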
VACV mCherry inh: qHTS for Stage-Specific Inhibitors of Vaccinia Orthopoxvirus: mCherry Reporter Primary qHTS | Potency, µM (series often up to 36.5 µM), for the others: at the highest dose activity change, negative = inhibition, usual class: inhibitors | hit rate 0.63% among 310,000 | Vaccinia virus mCherry reporter infection, fluorescence | AID 720579, 2013; calls by dose curve; tested in A549 cells; also: % is scaled to controls: 0 for no effect and ±100 for the full control effect; nearly all actives have a fitted effect of over 35% in size
HCV inh: qHTS Assay for Inhibitors of Hepatitis C Virus (HCV). Huh7.5.1 HCVcc-Cre infection, luciferase reporter, 44 h. Potency, µM (highest dose often 41.8 µM), for the others: at the highest dose activity change, negative = inhibition, actives largely listed as inhibitors. hit rate 3.4% among 340,000; also: % is scaled to controls: 0 for no effect and ±100 for the full control effect
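Seed cells (1,000/well) for 4 h; treat with compound and infect with HCVcc-Cre, moi about 0.5. Incubate 44 h, then detect luciferase activity.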
VACV Venus inh: qHTS for Stage-Specific Inhibitors of Vaccinia Orthopoxvirus: Venus Reporter Primary qHTS; Vaccinia virus Venus reporter expression, fluorescence; Potency, µM (doses to about 36.5 µM), inactives show at the highest dose activity change, negative = inhibition, actives largely listed as inhibitors; hit rate 0.46% among 330,000; calls by dose curve; tested in A549 cells; also: % is scaled to controls: 0 for no effect and ±100 for the full control effect; nearly all actives have a fitted effect of over 30% in size
NS1 function inh: qHTS Assay for Inhibitors of Influenza NS1 Protein Function. AID 2326, 2010. Potency, µM (titrated, usually from 46.1 µM), inactives show at the top dose activity, positive = more growth. hit rate 0.4% among 270,000; calls by dose curve; also: actives are rising curves; nearly all actives have a fitted effect of over 50% in size
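Growth recovery, yeast-based: influenza A NS1 expressed in S. cerevisiae causes slow growth, and suppressors are detected by OD600. The parent strain without NS1 is used as positive control.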
Pf growth 48h: Primary qHTS for delayed death inhibitors of the malarial parasite plastid, 48 hour incubation. Potency, µM (doses to about 28.7 µM), for inactives: at the top dose activity change, negative = inhibition, hits mostly inhibitors. hit rate 5.9% among 310,000. P. falciparum luciferase growth in erythrocytes, 48 h; also: % is scaled to controls: 0 for no effect and ±100 for the full control effect
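Parasite viability was followed by luminescence of a genomically integrated firefly luciferase. Cultures held 0.1% parasitemia at 2% hematocrit (final), incubated under 5% CO2 at 37 C.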
* hit, by the source's call; i = inactive; ? = inconclusive; nt = not tested or not shown; [ ] = another dose, or the depositor's remark. A selection: hits, their analogues and other compounds. The true share with any hit is near 11%. Unless noted, calls follow the shape of the dose curve; as a rule, active = well fitted inhibition curve with a large enough effect; inconclusive = small, poorly fitted or top-dose-only effect, or another doubt; inactive = no such curve, though single readings can be large or run the other way. Potency is read from the fitted curve at half-maximal effect.

SMILES | Pf growth 96h | VACV mCherry inh | HCV inh | VACV Venus inh | NS1 function inh | Pf growth 48h
CCOC(=O)N1CCN(C(=O)C2CC(=O)N(c3ccc(OC)cc3)C2c2ccc(OC)cc2)CC1 (stereo unspecified) | ? | -6.9% | 4.3% | -11.2% | -3.1% | 9.28µM*
COC(=O)c1ccc(/C=N/NC(=O)C2CC(=O)N(c3ccc(F)cc3)C2)cc1 (stereo unspecified) | ? | nt | 10.0% | nt | 10.7% | 0.7%
CCOC(=O)c1ccc(-[n+]2c(-c3ccccc3)cc(-c3ccccc3)cc2-c2ccccc2)cc1 | 1.17µM* | i | 0.631µM* | ? | nt | 2.94µM*
CCOC(=O)CN(C(=O)CSc1nnc2c(n1)[nH]c1ccccc12)c1ccccc1 | ? | i | ? | -17.6% | -7.4% | 7.38µM*
CC(Nc1ccnc2cc(Cl)ccc12)c1ccc(S(N)(=O)=O)cc1 (stereo unspecified) | 2.33µM* | -15.1% | -2.1% | -7.8% | -0.8% | 1.85µM*
C=CCn1c(CCNC(=O)c2ccccc2F)nnc1SCC(=O)Nc1nc2ccccc2s1 | 11.7µM* | -1.8% | -29.6% | -16.3% | 2.7% | nt
CC(C)OCCCNc1ncnc2c1[nH]c1ccccc12 | ? | nt | 2.51µM* | nt | -22.5% | 5.86µM*
COc1cccc(CNC(=O)C2CCN(S(=O)(=O)c3ccc4c(c3)NC(=O)CO4)CC2)c1 | ? | i | 10.9% | -20.7% | -7.1% | -4.1%
O=[N+]([O-])c1oc2ccc3ccccc3c2c1CCO | nt | ? | ? | 10µM* | nt | nt
CC1CCCCN1CCCNC(=O)CCCN1C(=O)c2cccnc2Sc2ccccc21 (stereo unspecified) | ? | nt | 6.1% | nt | -1.6% | 11.8%
CN1CC(C(=O)c2ccccc2)C(C(=O)c2ccccc2)C1 (stereo unspecified) | 11.3% | nt | -1.9% | -17.4% | -151.1% | 60.4%
COc1cccc(/C=N/Nc2nn3cnnc3c3ccccc23)c1O | 0.329µM* | -25.0% | 14.9% | -23.9% | 13.2% | ?
COc1ccc(NC(=O)CCOc2ccc(C)cc2)cc1S(=O)(=O)N1CCOCC1 | ? | i | -28.8% | -5.9% | nt | -21.6%
Cc1ccc2cc(CCNC(=O)C(=O)c3c[nH]c4ccccc34)c(=O)[nH]c2c1 | ? | i | ? | -6.1% | 5.2% | 9.28µM*
CC1=C(C#N)C(c2ccc(O)cc2)C(C#N)=C(C)N1 | ? | -0.7%[7.34 µM] | -11.9% | -8.6%[7.34 µM] | 6.4% | 0.0%
OCCC1CN(Cc2cccc3nccnc23)CCN1C1CCCC1 (stereo unspecified) | 13.1µM* | -15.0% | 9.4% | -3.7% | 4.0% | 15.2%
O=C(Nc1cccc(Cl)c1)Nc1nc(-c2ccc(Cl)cc2)cs1 | 26.6% | -10.2%[1.46 µM] | ? | ? | -12.2% | ?
Cc1ccc(-n2nc3c(=O)n(C(C)C(=O)NCCCc4ccccc4)nc(C)c3c2C)cc1 (stereo unspecified) | 8.28µM* | nt | ? | nt | 1.7% | ?
COC(=O)c1ccccc1NC(=O)c1ccccc1OC | 5.7% | nt | 11.2µM* | -14.5% | -82.2% | 8.8%
COc1ccc(NC(=O)CN(C)CC(=O)Nc2sc3c(c2C(N)=O)CCC3)cc1 | ? | -9.3% | ? | -22.8% | nt | ?
CCCC(=O)N(CC(=O)Nc1sc(C)c(C)c1C(N)=O)Cc1ccccc1 | 0.9% | nt | ? | nt | 4.8% | -6.7%
CCc1cnccc1CCC(=O)Nc1ccccc1C | nt | nt | -0.4% | nt | nt | nt
O=C(Nc1ccncc1)Nc1cccc(Cl)c1Cl | -3.5% | nt | 6.31µM* | nt | -8.6% | ?
OCc1ccccc1N=c1ssnc1Cl | 20.0% | nt | nt | nt | -0.5% | ?
NC(=O)c1ccccc1NC(=O)Nc1ccccc1Cl | 29.1% | -14.7% | 15.6% | -11.2% | nt | -1.1%
COc1ccc(-c2ccc(F)cc2)cc1[C@H]1[C@H]2C=CC[C@@H](C)[C@@H]2C(=O)N1Cc1ccccc1 | ? | i | -25.4% | -18.2% | 8.4% | 11.7µM*
Cc1ccc(S(=O)(=O)Cn2nnnc2C(C(C)C)N2CCSCC2)cc1 (stereo unspecified) | ? | i | -1.1% | -9.4% | -10.6% | -9.9%
COc1cc(C2CC(=O)c3cnc(N4CCN(CCO)CC4)nc3C2)cc(OC)c1OC (stereo unspecified) | nt | -4.9% | nt | 2.2% | nt | nt
Oc1cc(NCc2ccccc2)cc2cccnc12 | 2.62µM* | nt | nt | nt | nt | 1.85µM*
